Data published in PubChem BioAssay (NCI).
Compounds without any hit were thinned out: in the full panel of roughly 83,000, 20% have a hit.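 Treatment: one concentration, 48 hours, 96-well format. Scoring: percent growth, with anything below 10 considered active.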 The source made the active and inactive calls.

Assays:
Test in all cases: NCI-60 one-dose screen, 48 h (100 = growth as untreated, 0 = no growth, -100 = all killed)
Details in all cases: 10 µM unless noted
[1] = tested on: T-47D breast
[2] = tested on: BT-549 breast
[3] = tested on: MDA-MB-435 melanoma
[4] = tested on: SW-620 colon
[5] = tested on: MCF7 breast
[6] = tested on: HCT-116 colon
[7] = tested on: HCC-2998 colon
[8] = tested on: KM12 colon

Measured: growth

O=C(O)CS(=O)c1ccc(Cl)cc1 (stereo not given)
inactive: [1] 101% | [2] 99.8% | [3] 102% | [4] 106% | [5] 101% | [6] 97.6% | [7] 97.1% | [8] 103%

CC(=O)C(CO)C(=O)Nc1ccccc1 (stereo not given)
inactive: [1] 94.5% | [2] 106% | [3] 106% | [4] 109% | [5] 91.5% | [6] 106% | [7] 99.3% | [8] 104%

COc1cc(Cn2ccc3c2-c2oncc2CC3)cc(OC)c1
inactive: [1] 32.2% | [2] 32.9% | [4] 18% | [6] 14.7% | [7] 61.6% | [8] 24.5%
active: [3] -37% | [5] 6.18%

COc1ccc(-c2nc(SCC(C)C)nc(Nc3ccc(C(=O)O)cc3)c2C#N)cc1
inactive: [1] 87.3% | [2] 85.6% | [3] 99.5% | [4] 102% | [5] 67.2% | [6] 85.1% | [7] 97.7% | [8] 91.8%

O=C(O)c1ccc(-c2nn(-c3ccc(C(=O)O)cc3)cc2CNc2ccc(Br)cc2)cc1
inactive: [1] 96.6% | [2] 98.8% | [3] 107% | [4] 107% | [5] 90.3% | [6] 101% | [7] 102% | [8] 98.1%

OCCN1CCCN(CCCN2c3ccccc3Sc3ccc(C(F)(F)F)cc32)CC1
inactive: [1] 60.7% | [2] 72.3% | [4] 67.7% | [5] 39.2% | [6] 29.2% | [8] 54.7%
active: [3] -29.2% | [7] -42.4%

Cc1nc2ccccc2c(=O)n1-c1cccc(OCc2cn(-c3cccc(O)c3)nn2)c1
inactive: [1] 68.4% | [2] 99.8% | [3] 108% | [4] 104% | [5] 94.3% | [6] 95.2% | [7] 103% | [8] 95.2%

O=C1Nc2ccccc2/C1=C/c1cn(CC(O)Cn2cc(/C=C3\C(=O)Nc4ccccc43)c3ccccc32)c2ccccc12 (stereo not given)
active: [1] -46.1% | [2] -55.3% | [3] -87.6% | [4] -60.4% | [5] -67.5% | [6] -64.2% | [7] -16.9% | [8] -80.9%

CC(=O)c1ccc2c(c1)c1ccccc1n2C
inactive: [1] 103% | [2] 96.1% | [3] 99.3% | [4] 113% | [5] 86.4% | [6] 96.7% | [7] 100% | [8] 97.9%

CC(=O)OC1CC2C3CCC4C[C@@H](NC(=O)C=C(C)C)CC[C@]4(C)C3CC[C@]2(C)[C@H]1C(C)N(C)C (stereo not given in full)
active: [1] -22.3% | [3] -45.4% | [4] -72.5% | [5] 1.95% | [6] -70.4% | [7] -51.9% | [8] 1.6%
inactive: [2] 22.5%

Nc1ccc(N=Nc2ccccc2)c2cc(S(=O)(=O)O)ccc12
inactive: [1] 97% | [2] 114% | [3] 108% | [4] 106% | [5] 86.5% | [6] 104% | [7] 103% | [8] 103%

CCCCS(=O)(=O)c1cc(Nc2ccc(O)c3c2C(=O)c2ccccc2C3=O)ccc1C
active: [3] -85.7%
inactive: [1] 75.6% | [2] 91.6% | [4] 103% | [5] 33.8% | [6] 78.7% | [7] 67% | [8] 73.4%

O=C1C(Cl)=C(SC2=NCCN2)C(=O)c2ccccc21
inactive: [1] 49.7% | [2] 90.3% | [3] 62.7% | [4] 95.6% | [5] 61.1% | [6] 65% | [7] 106% | [8] 75.5%

CC([C@H]1CC=C2C3CCC4=C[C@@H](N(C)C)CC[C@]4(C)C3CC[C@@]21C)N(C)C (stereo not given in full)
active: [3] -67.5% | [4] 9.89% | [6] -57%
inactive: [1] 29.1% | [2] 90.5% | [5] 34.9% | [7] 49.6% | [8] 30.6%

CC(=O)CCS(=O)c1ccccc1 (stereo not given)
inactive: [1] 100% | [2] 119% | [3] 111% | [4] 98% | [5] 91.6% | [6] 102% | [7] 91.7% | [8] 97.9%
